The campaign covered roughly 5,500 compounds. About 2,000 (36%) were called active. About 18% were inconclusive and are not listed. Rule as the data show it: active = normalized growth mostly below about 0.91 (no sharp cut-off); inconclusive = no clear call, values can overlap the other calls; inactive = mostly above about 0.92. The list shows a part of the results.
Assay: chemical genetic growth profiling, strain panel (AID 1159580);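 also: tested at 20 µM; growth read once vehicle control cultures reached saturation at 30 °C; 1 = growth at the plate median or of vehicle wells; lower values mean less growth of the strain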
Settings: S. cerevisiae deletion strains, growth OD
[1] = locus YHR030C, strain SLT2, stronger effect = lower value
[2] = locus YHR079C, strain IRE1, stronger effect = lower value
[3] = locus YJL095W, strain BCK1, stronger effect = lower value
[4] = locus YJR066W, strain TOR1, stronger effect = lower value
[5] = locus YLR113W, strain HOG1, stronger effect = lower value
[6] = locus YNL183C, strain NPR1, stronger effect = lower value
[7] = locus YOR231W, strain MKK1, stronger effect = lower value
[8] = locus YPL256C, strain CLN2, stronger effect = lower value

Measured: normalized growth

C[N+]1(C)CCc2cc3c(cc2[C@H]1C1OC(=O)c2c1ccc1c2OCO1)OCO3 (stereo partly drawn)
inactive: locus YAL021C, strain ccr4, stronger effect = lower value 0.981 | locus YAL026C, strain drs2, stronger effect = lower value 0.987 | locus YAL030W, strain snc1, stronger effect = lower value 0.999 | locus YBL061C, strain skt5, stronger effect = lower value 1 | locus YBR009C, strain hhf1, stronger effect = lower value 0.992 | locus YBR023C, strain chs3, stronger effect = lower value 1.01 | locus YBR171W, strain sec66, stronger effect = lower value 1 | locus YBR231C, strain swc5, stronger effect = lower value 1.01 | locus YBR279W, strain paf1, stronger effect = lower value 0.997 | locus YCL011C, strain gbp2, stronger effect = lower value 0.999 | locus YCL016C, strain dcc1, stronger effect = lower value 0.991 | locus YCL061C, strain MRC1, stronger effect = lower value 0.994 | locus YCL069W, strain vba3, stronger effect = lower value 0.999 | locus YCR088W, strain abp1, stronger effect = lower value 0.997 | locus YDL005C, strain med2, stronger effect = lower value 1 | locus YDL040C, strain nat1, stronger effect = lower value 0.996 | locus YDR001C, strain nth1, stronger effect = lower value 0.983 | locus YDR069C, strain doa4, stronger effect = lower value 1.02 | locus YDR137W, strain rgp1, stronger effect = lower value 0.996 | locus YDR159W, strain sac3, stronger effect = lower value 1.07 | locus YDR195W, strain ref2 0.989 | locus YDR297W, strain sur2, stronger effect = lower value 1.01 | locus YDR334W, strain swr1, stronger effect = lower value 0.986 | locus YDR335W, strain msn5, stronger effect = lower value 0.996 | locus YDR392W, strain spt3, stronger effect = lower value 0.982 | locus YEL003W, strain gim4, stronger effect = lower value 1 | locus YEL037C, strain rad23, stronger effect = lower value 0.99 | locus YEL061C, strain CIN8 (second series), stronger effect = lower value 0.99 | locus YER015W, strain faa2, stronger effect = lower value 0.992 | locus YER016W, strain bim1, stronger effect = lower value 1 | locus YER111C, strain swi4, stronger effect = lower value 1.01 | locus YER155C, strain BEM2 (second series), stronger effect = lower value 1 | locus YFR010W, strain ubp6, stronger effect = lower value 0.989 | locus YGL167C, strain pmr1, stronger effect = lower value 0.998 | locus YGL173C, strain kem1, stronger effect = lower value 1.01 | locus YGL227W, strain vid30, stronger effect = lower value 1 | locus YGL240W, strain doc1, stronger effect = lower value 1.01 | locus YGL253W, strain hxk2, stronger effect = lower value 0.995 | locus YHR013C, strain ard1, stronger effect = lower value 0.957 | locus YHR027C, strain rpn1, stronger effect = lower value 0.992 | [1] 1.06 | [2] 1.06 | locus YHR142W, strain chs7, stronger effect = lower value 0.981 | locus YJL092W, strain hpr5, stronger effect = lower value 0.995 | locus YJL095W, strain BCK1 (second series), stronger effect = lower value 0.994 | [3] 1.06 | locus YJL115W, strain asf1, stronger effect = lower value 0.978 | locus YJL129C, strain trk1, stronger effect = lower value 1 | locus YJL154C, strain vps35, stronger effect = lower value 0.991 | locus YJL164C, strain tpk1, stronger effect = lower value 0.98 | locus YJL166W, strain qcr8, stronger effect = lower value 1 | locus YJL187C, strain SWE1, stronger effect = lower value 1.02 | [4] 0.973 | locus YKL160W, strain elf1, stronger effect = lower value 0.989 | locus YKR026C, strain gcn3, stronger effect = lower value 0.991 | locus YKR091W, strain srl3, stronger effect = lower value 0.988 | locus YLL001W, strain dnm1, stronger effect = lower value 0.97 | locus YLL026W, stronger effect = lower value 1 | locus YLL041C, strain sdh2, stronger effect = lower value 0.993 | locus YLR027C, strain aat2, stronger effect = lower value 1.01 | [5] 1.03 | locus YLR221C, strain rsa3, stronger effect = lower value 1.03 | locus YLR258W, strain gsy2, stronger effect = lower value 1.01 | locus YLR262C, strain YPT6 (second series), stronger effect = lower value 0.995 | locus YLR320W, strain mms22, stronger effect = lower value 1.03 | locus YLR342W, strain FKS1, stronger effect = lower value 0.996 | locus YLR357W, strain rsc2, stronger effect = lower value 0.956 | locus YLR370C, strain arc18, stronger effect = lower value 1.01 | locus YLR384C, strain iki3, stronger effect = lower value 0.999 | locus YML120C, strain ndi1, stronger effect = lower value 0.991 | locus YMR058W, strain fet3, stronger effect = lower value 0.986 | locus YMR125W, strain sto1, stronger effect = lower value 0.97 | locus YMR129W, stronger effect = lower value 1 | locus YMR205C, strain PFK2, stronger effect = lower value 0.971 | locus YMR231W, strain pep5, stronger effect = lower value 0.983 | locus YNL071W, strain lat1, stronger effect = lower value 0.997 | [6] 0.974 | locus YNL209W, strain ssb2, stronger effect = lower value 1 | locus YNL248C, strain rpa49, stronger effect = lower value 0.959 | locus YNL322C, strain KRE1 (second series), stronger effect = lower value 1 | locus YNR049C, strain mso1, stronger effect = lower value 1.01 | locus YOR001W, strain rrp6, stronger effect = lower value 1.01 | locus YOR070C, strain gyp1, stronger effect = lower value 1.02 | locus YOR080W, strain dia2, stronger effect = lower value 1.01 | locus YOR083W, strain WHI5, stronger effect = lower value 0.997 | locus YOR106W, strain vam3, stronger effect = lower value 0.963 | [7] 1.03 | locus YOR265W, strain rbl2, stronger effect = lower value 1.01 | locus YOR270C, strain vph1, stronger effect = lower value 0.967 | locus YOR290C, strain snf2, stronger effect = lower value 0.95 | locus YPL051W, strain arl3, stronger effect = lower value 1.04 | locus YPL078C, strain atp4, stronger effect = lower value 0.965 | locus YPL106C, strain sse1, stronger effect = lower value 0.999 | locus YPL240C, strain hsp82, stronger effect = lower value 1.01 | [8] 1.03

CC(C)N=c1cc2n(-c3ccc(Cl)cc3)c3ccccc3nc-2cc1Nc1ccc(Cl)cc1
active: [2] 0.812 | [3] 0.869 | [5] 0.807 | [7] 0.831 | [8] 0.818
inactive: [1] 0.929 | [4] 0.948 | [6] 0.9

Reference: PubChem BioAssay AID1159580 (chemical genetic matrix, 2015)
